Laboratory results: PubChem BioAssay AID651834 (Broad Institute, 2012)
Activity calls are given as the source filed them. No rule for the calls is given here.

target: Kelch-like ECH-associated protein 1 (Homo sapiens) (UniProt Q14145); assay: disruptors of Keap1/Nrf2 protein interaction – biochemical, fluorescence polarization, dry powder, set 4, dose response (AID 651834); conditions: Keap1-Nrf2 peptide fluorescence polarization, plate reader; series mostly up to 100 µM
Sequence (Q14145 whole entry, looked up): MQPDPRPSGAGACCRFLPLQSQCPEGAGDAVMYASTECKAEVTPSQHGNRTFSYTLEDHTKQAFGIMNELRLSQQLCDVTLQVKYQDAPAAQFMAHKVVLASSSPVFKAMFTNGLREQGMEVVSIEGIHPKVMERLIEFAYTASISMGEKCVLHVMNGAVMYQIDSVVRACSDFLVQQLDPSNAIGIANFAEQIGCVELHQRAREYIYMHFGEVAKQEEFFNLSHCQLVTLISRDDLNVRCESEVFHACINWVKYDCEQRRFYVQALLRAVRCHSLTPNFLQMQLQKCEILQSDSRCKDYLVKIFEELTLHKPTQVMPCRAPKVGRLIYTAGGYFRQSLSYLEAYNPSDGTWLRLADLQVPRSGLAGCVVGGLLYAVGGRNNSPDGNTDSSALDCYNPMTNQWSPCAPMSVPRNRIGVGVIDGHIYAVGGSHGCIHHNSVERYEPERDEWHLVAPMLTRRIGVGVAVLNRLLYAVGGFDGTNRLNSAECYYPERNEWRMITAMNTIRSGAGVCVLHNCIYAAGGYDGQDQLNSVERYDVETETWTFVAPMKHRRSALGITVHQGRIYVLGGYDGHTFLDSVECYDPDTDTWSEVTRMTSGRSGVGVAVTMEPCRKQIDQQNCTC

outcome, inactive:
CCN(CC)C(=O)N1CCc2ccccc2C1CN1C(=O)c2ccccc2C1=O (stereo not given)
COc1cc(/C=C/C(=O)N2CCC=CC2=O)cc(OC)c1OC
CC(=O)N1CCc2ccccc2C1CN1C(=O)c2ccccc2C1=O (stereo not given)
O=C1c2ccccc2C(=O)N1CC1c2ccccc2CCN1C(=O)c1cccc(C(F)(F)F)c1 (stereo not given)
COc1cc(OC)cc(C(=O)N2CCc3ccccc3C2CN2C(=O)c3ccccc3C2=O)c1 (stereo not given)
O=C1c2ccccc2C(=O)N1CC1c2ccccc2CCN1C(=O)N1CCOCC1 (stereo not given)
O=C1c2ccccc2C(=O)N1CC1c2ccccc2CCN1S(=O)(=O)c1cccc2cccnc12 (stereo not given)
O=C1c2ccccc2C(=O)N1CC1c2ccccc2CCN1C(=O)COc1ccc(Cl)cc1Cl (stereo not given)
CS(=O)(=O)N1CCc2ccccc2C1CN1C(=O)c2ccccc2C1=O (stereo not given)
O=C(CN1CCc2ccccc2C1CN1C(=O)c2ccccc2C1=O)c1c[nH]c2ccccc12 (stereo not given)
